Compounds without any hit were thinned out: in the full panel of roughly 83,000, 20% have a hit.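 96-well plates, one dose, 48 hours. Percent growth reported; active if below 10.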 Unmarked numbers belong to inactive results. Calls of active or inactive are those of the source.

This test has as its system MDA-MB-468 breast. Briefly: NCI-60 one-dose screen, 48 h (100 = growth as untreated, 0 = no growth, -100 = all killed). Particulars: 10 µM unless noted.
On to `O=C(Nc1ccc(OCc2nnc(-c3ccc(Cl)cc3)o2)c(F)c1)Nc1ccc(Cl)c(C(F)(F)F)c1`, for which the growth is -24.8% (active).
Next, `COc1cc(C(N)=O)cc(OC)c1OC`: 103%.
Consider `CCN(CC)CCCC(C)Nc1ccnc(/C=C/c2ccc(Cl)cc2)c1` (centres undefined), for which the growth was -84.5% (active).
For `N#C/C(=C\c1cccc(C#N)c1)c1ccccc1`, the growth was 106%.
Next, `FC(F)(F)c1cccc(Nc2ccccc2)c1`: 92.7%; `Cc1nn(-c2ccccc2)c2nc3nc4c(c(N)c3c(-c3ccc(Cl)cc3)c12)CCCC4`: 104%.
Take `O=S(=O)(O)C(Nc1ccccc1)c1ccccc1` (centres undefined): the growth was 92.7%.
As to `CC(C)(C)OC(=O)N1Cc2cc3ccccc3nc2C1CO` (centres undefined), the growth is 71.7%.
Next, `C=C(C)[C@@H]1CC[C@]2(C(=O)OCCCC[P+](c3ccccc3)(c3ccccc3)c3ccccc3)CC[C@]3(C)[C@H](CC[C@@H]4[C@@]5(C)CC[C@H](OC(=O)C(Cl)Cl)C(C)(C)[C@@H]5CC[C@]43C)[C@@H]12`: -61.7% (active); `CCCC1Cc2cc(-n3nc(C)c4c3CC(C)(C)CC4=O)cc(NC3CCC(O)CC3)c2C(=O)N1` (centres undefined): -8.54% (active); `COc1ccc(-c2nc3c(c(-c4ccc(Cl)cc4)nn3-c3ccccc3)c(-c3ccccc3)c2C#N)cc1`: 108%.
Next, `CC(C)(C)OC[C@@H]1N=C(c2ccc(Br)cc2)Nc2nc3ccccn3c2C1=O`: 45.6%.
Next, `O=C(c1c(F)ccc(NS(=O)(=O)N2CC[C@@H](F)C2)c1F)c1c[nH]c2ncc(-c3cnc(C4CC4)nc3)cc12`: 54.7%.
Consider `CNS(=O)(=O)Oc1ccc(-c2sc3cc(OS(=O)(=O)NC)ccc3c2C(=O)c2ccc(OCCN3CCCCC3)cc2)cc1`, for which the growth was 63.1%.
`O=S(=O)(NCCCNc1nccc(-c2c(-c3ccc(F)c(O)c3)nc3occn23)n1)c1ccccc1`: the growth is 94.8%.
For `CCN(CC)CCCNc1nc2ccccc2c2c(=O)c3cc(Cl)ccc3sc12`, the growth is 54.5%.
In the case of `COc1cc(-c2nn(-c3cccc(NC(=O)Nc4cc(C(F)(F)F)cc(C(F)(F)F)c4)c3)cc2-c2ccncc2)ccc1Cl`, the growth is -25.4% (active).
Next, `CN(C)c1ccc(/C=C\N=Nc2ccc(Br)cc2)cc1`: 106%; `Cc1ccc(S(=O)(=O)N2CCC(=O)c3ccccc32)cc1`: 25.7%.
The result for `Cc1ccc2sc3c(NCCCN)nc4ccccc4c3c(=O)c2c1` reads -6.52% (active).
The result for `CC[C@H](C)[C@@H]1NC(=O)[C@H](Cc2ccc(O)cc2)N(C)C(=O)[C@H](Cc2ccccc2)NC(=O)CN(C)C(=O)[C@@H]2CCCN2C(=O)[C@@H](Cc2ccccc2)N(C)C(=O)[C@H](CC(C)C)NC1=O` reads -13.3% (active).
For `O=C(O)c1cn(C2CC2)c2cc(N3CCN(S(=O)(=O)c4ccc(Cl)c(Cl)c4)CC3)c(F)cc2c1=O`, the growth is -10.6% (active).
On to `CCN(CC)c1cc(C)c(Cc2c(OC)ccc3ccccc23)cc1C`, for which the growth was 99.6%.
For the compound `NS(=O)(=O)c1ccc(-n2ncc(NC(=O)Nc3ccc(S(=O)(=O)Nc4nccs4)cc3)c2-c2ccccc2)cc1`, the growth is 102%.
